Results on 40 compounds are retold here after PubChem BioAssay (NCI).

Compounds without any hit were thinned out: in the full panel of roughly 79,000, 15% have a hit. Unmarked numbers belong to inactive results. Activity calls are given as the source filed them. No stated cut-off is given here; in the data, active means growth inhibition above about 70%; inactive means the rest.

This assay in a line: NCI Yeast Anticancer Drug Screen. Data for the bub3 strain (AID 167). Conditions: S. cerevisiae bub3 mutant strain, at 50.0 µM, hits give high values. As for the experimental part: Growth inhibition of yeast strains with defined genetic alterations is measured as a screen for potential anti-cancer activity. Selected strains with alterations in DNA damage repair or cell cycle control were exposed to compounds and growth inhibition was measured relative to vehicle treated controls. The strain used in this assay is bub3
Turning to `O=C(O)COc1ccc(I)cc1I`, the growth inhibition is 23.6%.

With `OC(CC1CCCC(CC(O)c2ccccc2)N1CCc1ccccc1)c1ccccc1` (stereo not given), the growth inhibition is 38.2%.

In the case of `ON=C(C1CCCCC1)C1CCCCC1`, the growth inhibition is -18.3%.

For the compound `CN1C(=S)CSc2ccccc21`, the growth inhibition was -9.75%.

As to `CC(=O)NC(c1ccccc1)(c1ccccc1)c1ccccc1`, the growth inhibition is 31.1%.

As for `C/C(=C1\C(=O)Nc2ccccc21)c1cccnc1`, the growth inhibition was -10.4%.

Consider `CN(C)C(=O)C1CCC(CC2CCCCC2)CC1` (stereo not given), for which the growth inhibition was 98.3% (active).

Consider `COc1ccc(CCNC(=S)NN)cc1OC`, for which the growth inhibition is -17%.

Consider `CCOC(=O)CCC(NC(=O)c1ccc([N+](=O)[O-])cc1)C(=O)OCC` (stereo not given), for which the growth inhibition was 7.7%.

`Cc1ccc(Cl)nn1`: the growth inhibition was 12.9%.

Turning to `CSc1nc2c(nnn2C2OCC(O)C(O)C2O)c(=O)[nH]1` (stereo not given), the growth inhibition was -6.1%.

`CCOC(=O)/C(=C\c1ccccc1Cl)C(C)=O`: the growth inhibition is 98.8% (active).

For the compound `CCC/C(=N/NC(N)=O)c1ccco1`, the growth inhibition was -1.7%.

`Nc1ccc(Br)c2ccccc12`: the growth inhibition was 27.3%.

On to `CN(C)CCNC(=O)c1ccc(C(=O)NCCN(C)C)c2c(C(=O)NCCN(C)C)ccc(C(=O)NCCN(C)C)c12`, for which the growth inhibition was 4.5%.

In the case of `O=C(O)C#Cc1ccccc1[N+](=O)[O-]`, the growth inhibition is 14.9%.

For `COc1cc(C(=O)CC(=O)Cc2ccc3ccccc3n2)cc(OC)c1OC`, the growth inhibition is 2.05%.

Consider `COc1cc(NC(C)CCCN)c2nccc(C)c2c1` (stereo not given), for which the growth inhibition was -62.5%.

For the compound `COc1cc(Cc2cc(OC)c(OC)c(OC)c2)ccc1O`, the growth inhibition was 19.1%.

Turning to `CC[P+](C)(C)c1ccccc1`, the growth inhibition was 11.7%.

As for `Cc1ccc(NC(=S)N/C=C(\c2ccccc2)S(=O)Cc2ccccc2)c(C)c1` (stereo not given), the growth inhibition was 14.1%.

Turning to `CCN(CC)CCN(N)CCN(CC)CC`, the growth inhibition is -44.2%.

Turning to `COC(=O)/C=C(C)/C=C/c1cc(C(C)=O)c(C)o1`, the growth inhibition was 29.6%.

For the compound `CN=C(NC)C(c1ccccc1)c1ccccc1`, the growth inhibition is -5.8%.

For the compound `C/C=C/C(=O)OCCCCCCCCCCCCCCCCCC`, the growth inhibition is 15.5%.

`Nc1ccc(C(=O)Nc2ccc3c(ccc4ccccc43)c2)cc1`: the growth inhibition was -12.9%.

With `COc1ccc(N=C2SC(=N/N=c3\sc4ccccc4n3C)SC2=Nc2ccc(OC)cc2)cc1`, the growth inhibition was 28.9%.

On to `O=Cc1ccc2c(c1)CC1(Cc3ccccc3C1)C2`, for which the growth inhibition is 9.9%.

On to `Cc1ccc(NCC(O)CN2CCCC2)cc1` (stereo not given), for which the growth inhibition is -14.9%.

`CNC(=S)NC`: the growth inhibition was 0.2%.

Regarding `CCc1cc2c(O)c(c1)Cc1cc(CC)cc(c1O)Cc1cc(CC)cc(c1O)Cc1cc(CC)cc(c1O)Cc1cc(CC)cc(c1O)Cc1cc(CC)cc(c1O)Cc1cc(CC)cc(c1O)C2`, the growth inhibition is 6.9%.

`NC(=O)c1cnn(CCO)c1N`: the growth inhibition is 2.85%.

`COC(=O)Nc1cc2c3c(c1)CCCN3CCC2`: the growth inhibition was 10.1%.

Consider `COc1cc(/C=C/C(=O)c2ccccc2O)cc(OC)c1OC`, for which the growth inhibition was -9.15%.

For the compound `NC(=O)N1CCCCN1C(N)=O`, the growth inhibition was 6.75%.

`OC(CNc1ccc(Cl)nn1)c1ccccc1` (stereo not given): the growth inhibition is 9.7%.

In the case of `C[N+](C)(C)CCOC(=O)C(c1ccccc1)C1(O)CCCC1` (stereo not given), the growth inhibition is -1.7%.

Consider `Cc1cc(-c2ccc(N=Nc3c(C)nn(-c4ccc(S(=O)(=O)O)cc4)c3O)c(C)c2)ccc1N=Nc1ccc(O)c(C(=O)O)c1`, for which the growth inhibition is 18.6%.

On to `N#CC(c1cccs1)C1CCCCC1` (stereo not given), for which the growth inhibition was 2.65%.

On to `Cc1ccc(C(C#N)c2ccc(N)cc2)cc1` (stereo not given), for which the growth inhibition was 20.2%.
